This is an account of results in PubChem BioAssay AID743171 (National Center for Advancing Translational Sciences (NCATS), 2013).

Each structure is given as a SMILES string. “And” between values parts separate entries of the source, which are not always exact repeats. Equal values may be shown once. Records with an inconclusive call do not appear. The source made the active and inactive calls. Calls come from the whole dose curve; as a rule, active = well fitted inhibition curve with a large enough effect; inconclusive = small, poorly fitted or top-dose-only effect; inactive = flat fitted curve, though single readings scatter.

In this test the target is 15-hydroxyprostaglandin dehydrogenase [NAD(+)] (Homo sapiens) (UniProt P15428). Briefly: Extended Characterization of HPGD Inhibitors: Activity in Primary Assay (HPGD). The settings on record: recombinant HPGD, NADH fluorescence, PGE2 substrate; series mostly up to 57.1 µM. The source says: The central role of HPGD is to inactivate prostaglandins such as prostaglandin E2 (PGE2) or prostaglandin D2 (PGD2). These prostaglandins are involved in a number of processes, including inflammation, differentiation, and cellular signaling, which makes HPGD an important target for pharmacological intervention. Inhibition of 15-PGDH (HPGD) activity was screened by utilizing prostaglandin as an electron donor and NAD+ as an electron acceptor/cofactor. An increase in the fluorescence intensity due to conversion of NAD+ to NADH was used to measure the enzyme activity. All compounds were screened using a qHTS approach, where compounds are assayed using at least seven concentrations to generate concentration-response curves for every compound. Briefly, qHTS uses an inter-plate dilution method where the first plate contains the highest concentration of a set of compounds in DMSO, while subsequent plates contain the same compounds in the same well locations, but at successive lower concentrations. NIH Chemical Genomics Center [NCGC] NIH Molecular Libraries Probe Centers Network [MLPCN] MLPCN Grant: MH084681 Assay Submitter (PI): Structural Genomics Consortium
Chain of 15-hydroxyprostaglandin dehydrogenase [NAD(+)] (Homo sapiens) (P15428 whole entry, looked up): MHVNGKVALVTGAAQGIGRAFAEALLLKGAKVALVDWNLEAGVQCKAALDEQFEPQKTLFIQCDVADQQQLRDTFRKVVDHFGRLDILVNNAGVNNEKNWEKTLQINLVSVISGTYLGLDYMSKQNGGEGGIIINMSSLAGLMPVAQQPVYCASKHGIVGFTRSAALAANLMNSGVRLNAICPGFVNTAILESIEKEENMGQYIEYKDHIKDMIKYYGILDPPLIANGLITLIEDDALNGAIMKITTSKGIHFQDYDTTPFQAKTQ
Three uL of enzyme (20 nM final concentration) were dispensed to 1536-well Greiner black solid bottom plates. Compounds (23 nL) were transferred via Kalypsys PinTool. The plates were incubated for 15 min at room temperature, and then 1 uL of substrate/cofactor solution (Substrate/cofactor solution: 1 mM NAD+ and 30 uM prostaglandin (Sigma, prostaglandin E2, #P5640)) were added to start the reaction. The plates were immediately transferred to and read 4 times every 30 seconds on a ViewLux High-throughput CCD imager (Perkin-Elmer) using 340 nm excitation and 450 nm emission fluorescence protocol. The fluorescence intensity difference between the last and the first time points, normalized against controls, was used to compute reaction progress.
On to `O=C(c1ccc2c(c1)ncn2-c1ccc(Cl)cc1)N1CCCCC1`, for which the Potency is 21.5 nM (active).

As for `Cc1cccc(-n2cnc3cc(C(=O)N4CCC(C#N)CC4)ccc32)c1`, the Potency is 19200 nM (active).

Turning to `Cc1cc(-c2nnc3n2CCCCC3)c(C)n1-c1ccc(C#N)cc1`, the Potency was 96.1 nM (active).

As for `Cc1cccc(-n2cnc3cc(C(=O)N4CCCC(C)(C)C4)ccc32)c1`, the Potency is 68.1 nM (active).

For `Cc1cc(-c2nnc3n2CCCCC3)c(C)n1-c1ccc(C(F)(F)F)cc1`, the Potency was 68.1 nM (active).

As to `Cc1cccc(-n2cnc3cc(C(=O)N4CCCCCC4)ccc32)c1`, the Potency is 27.1 nM (active).

On to `c1ccc(-n2cc(-c3nnc4n3CCCCC4)c3ccccc32)cc1`, for which the Potency was 681 nM (active).

Take `Cc1ccc(-n2c(C)cc(-c3nnc4n3CCCCC4)c2C)cc1`: the Potency was 34.1 nM (active).

For the compound `Cc1cc(-c2nnc3n2CCCCCCC3)c(C)n1-c1ccccc1`, the Potency is 383 nM (active).

Regarding `Cc1cccc(-n2cnc3cc(C(=O)N4CCN(C)CC4)ccc32)c1`, the Potency was 2710 nM (active).

As to `Cc1cccc(-n2cnc3cc(C(=O)N4CCC(N5CCOCC5)CC4)ccc32)c1`, the Potency result is “inactive”.

In the case of `Brc1cnc2nc(SCc3cccnc3)[nH]c2c1`, the Potency was 1360 nM (active).

Consider `Cc1cc(-c2nnc3n2CCCCC3)c(C)n1-c1cccc2ccccc12`, for which the Potency was 54.1 nM (active) and 108 nM (active).

For the compound `Cc1ccc(-n2cnc3cc(C(=O)N4CCCCC4)ccc32)cc1`, the Potency is 19.2 nM (active).

As to `c1ccc(-n2ccc(-c3nnc4n3CCCCC4)c2)cc1`, the Potency is 607 nM (active).

Turning to `Cc1cccc(-n2cnc3cc(C(=O)NC4CCCCC4)ccc32)c1`, the Potency is 3040 nM (active).

On to `Cc1cccc(-n2cnc3cc(C(=O)N4CCCC4)ccc32)c1`, for which the Potency was 383 nM (active).

For `Cc1cc(-c2nnc3n2CCCC3)c(C)n1-c1ccccc1`, the Potency is 192 nM (active).

Turning to `Cc1cccc(-n2cnc3cc(C(=O)N4CCOCC4)ccc32)c1`, the Potency was 3040 nM (active).

As to `Cc1cccc(-n2cnc3cc(C(=O)N4CCCC(C(C)C)C4)ccc32)c1` (stereo not given), the Potency was 48.2 nM (active).

For `FC(F)(F)c1ccc(-c2nc(-c3nnc4n3CCCCC4)c(C(F)(F)F)o2)cc1`, the Potency result is “inactive”.

For the compound `Cc1cccc(-n2cnc3cc(C(=O)N4CC(C)CC(C)C4)ccc32)c1` (stereo not given), the Potency was 271 nM (active).

Consider `Cc1cc(-c2nnc3n2CCCCC3)c(C)n1-c1ccc(Br)cc1`, for which the Potency was 48.2 nM (active).

Take `Cc1cccc(-n2cnc3cc(C(=O)N4CCCC(C(F)(F)F)C4)ccc32)c1` (stereo not given): the Potency is 68.1 nM (active).

Turning to `Cc1cc(-c2nnc3n2CCCCC3)c(C)n1-c1ccncc1`, the Potency was 383 nM (active).

For the compound `Cc1cc(-c2nnc3n2CCC3)c(C)n1-c1ccccc1`, the Potency is 3040 nM (active).

Regarding `Cc1cc(-c2nnc3n2CCCCC3)c(C)n1-c1ccc(F)cc1`, the Potency was 121 nM (active).

`Clc1ccccc1CSc1nc2ncc(Br)cc2[nH]1`: the Potency is 54.1 nM (active).

For the compound `O=[N+]([O-])c1ccccc1CSc1nc2ncc(Br)cc2[nH]1`, the Potency was 96.1 nM (active).

For `Cc1cc(-c2nnc3n2CCCCCC3)c(C)n1-c1ccccc1`, the Potency is 242 nM (active).

Take `Clc1cccc(CSc2nc3ncc(Br)cc3[nH]2)c1`: the Potency was 242 nM (active).

Consider `N#Cc1ccccc1CCc1nc2ncc(Br)cc2[nH]1`, for which the Potency is 19200 nM (active).

With `COc1ccccc1-n1cnc2cc(C(=O)N3CCCCC3)ccc21`, the Potency is 27.1 nM (active).

Take `Brc1cnc2nc(SCc3ccccn3)[nH]c2c1`: the Potency is 3410 nM (active).

Regarding `N#Cc1cccc(CSc2nc3ncc(Br)cc3[nH]2)c1`, the Potency is 136 nM (active).

With `O=C(c1ccc2c(c1)ncn2-c1ccc(C(F)(F)F)cc1)N1CCCCC1`, the Potency was 85.7 nM (active).

Regarding `CCOC(=O)c1ccc(-n2cnc3cc(C(=O)N4CCCCC4)ccc32)cc1`, the Potency was 13.6 nM (active).

For the compound `c1ccc(-n2cc(-c3nnc4n3CCCCC4)cn2)cc1`, the Potency is 3830 nM (active).

`COc1ccc(CSc2nc3ncc(Br)cc3[nH]2)cc1F`: the Potency was 85.7 nM (active).

With `O=C(c1ccc2c(c1)ncn2-c1ccccc1)N1CCCCC1`, the Potency is 21.5 nM (active).
